Results on 15 compounds are retold here after PubChem BioAssay.

For part of these data: Measured potencies and affinities stand elsewhere. Activity calls are given as the source filed them.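 How the source made its calls, unless noted: active means fitted half-maximal concentration within 10 nM to 100 µM, steepness 0.5 to 2, significant signal drop, low assay interference; inactive means the rest.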

Assay [1] deals with Cell division control protein 42 homolog (Homo sapiens) (UniProt P60953). Put plainly: inhibition of fluorescent GTP binding to constitutively active Cdc42 – biochemical, multiplex bead flow cytometry, Bodipy-FL-GTP, dose response (AID 1333;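 active means fitted half-maximal concentration within the tested dose range, moderate curve steepness, a statistically real signal drop, and little compound fluorescence or tag-binding interference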).
Sequence of Cell division control protein 42 homolog (Homo sapiens) (P60953 whole entry, looked up): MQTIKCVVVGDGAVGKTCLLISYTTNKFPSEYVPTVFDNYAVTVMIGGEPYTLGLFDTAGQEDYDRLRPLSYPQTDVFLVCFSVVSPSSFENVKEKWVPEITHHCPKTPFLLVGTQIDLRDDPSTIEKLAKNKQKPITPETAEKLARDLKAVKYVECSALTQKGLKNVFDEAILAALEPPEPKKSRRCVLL
Assay [2] has the same target. Description: inhibition of fluorescent GTP binding to wildtype Cdc42 – biochemical, multiplex bead flow cytometry, Bodipy-FL-GTP, dose response (AID 1334;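 active means fitted half-maximal concentration within the tested range, moderate curve steepness, significant signal drop, and little compound fluorescence or bead-linkage interference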). The settings on record: bead-based flow cytometry, Bodipy-FL-GTP binding to GST-Cdc42; at 100 µM (top of the series) unless noted.
The target of assay [3] is GTPase HRas (Homo sapiens) (UniProt P01112). Description: Ras wt fluorescent GTP loading blockade – biochemical, wildtype, multiplex bead flow cytometry, dose response (AID 1335). The conditions noted are these: bead-based flow cytometry, Bodipy-GTP binding to GST-Ras; at 100 µM (top of the series) unless noted.
Sequence of GTPase HRas (Homo sapiens) (P01112 whole entry, looked up): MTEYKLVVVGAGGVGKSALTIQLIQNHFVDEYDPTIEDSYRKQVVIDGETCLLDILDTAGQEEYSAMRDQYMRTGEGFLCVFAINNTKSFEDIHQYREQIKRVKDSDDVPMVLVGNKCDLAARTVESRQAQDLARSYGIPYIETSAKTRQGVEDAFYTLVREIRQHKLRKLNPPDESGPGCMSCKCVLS
Assay [4] has as its system Ras-related protein Rab-7a (dog), GTP binding. Put plainly: blockers of fluorescent GTP binding to Rab7 – biochemical, wildtype, multiplex bead flow cytometry, dose response (AID 1336; call rule not given here).
Assay [5] has as its target Ras-related C3 botulinum toxin substrate 1 (Homo sapiens) (UniProt P63000). Put plainly: inhibition of wildtype Rac1 nucleotide loading – biochemical, multiplex bead flow cytometry, dose response (AID 1340;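 active means dose curve with midpoint inside tested range, moderate steepness, plateau gap beyond fit error, low compound glow and bead-link interference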). The conditions noted are these: GST-Rac1 beads, Bodipy-FL-GTP binding; at 100 µM (top of the series) unless noted.
Assay [6] concerns the target GTPase HRas (Homo sapiens) (UniProt P01112). Description: blockade of GTP loading onto mutant Ras – biochemical, activated mutant, multiplex bead flow cytometry, dose response (AID 1341;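 active means dose-response curve with midpoint inside the tested range, moderate steepness, significant amplitude and little compound fluorescence or bead-attachment interference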;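 further: GST-tagged constitutively activated Ras mutant immobilized on beads and multiplexed with other GTPases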).

`Cc1nc2ccccn2c1-c1csc(Nc2cccc(O)c2)n1`: the compound was called inactive in assay [1], in assay [4] and in assay [6]. Further, in assay [2], the fluorescence, percent of control (lower = inhibition) stood at 35.4%. In addition, the GTP binding, percent of control in assay [3] was found to be 80.4%. In assay [5], this compound displayed a GTP binding signal, raw median fluorescence (lower = inhibition) (MCF (arbitrary fluorescence units)) of 216.
Take `Cc1ccc(NC(=O)CN2C(=O)S/C(=C\c3ccc(-c4cccc(C(=O)O)c4C)o3)C2=O)cc1C`: the result in assay [1], in assay [4] and in assay [6] was inactive. Further, the fluorescence, percent of control (lower = inhibition) in assay [2] worked out at 107%. The GTP binding, percent of control in assay [3] was 149%. Moreover, in assay [5], the GTP binding signal, raw median fluorescence (lower = inhibition) (MCF (arbitrary fluorescence units)) is 265.
On to `COc1ccc(C)cc1NC(=O)COC(C)=O`, for which the result in assay [1], in assay [4] and in assay [6] was inactive. For the same compound, the fluorescence, percent of control (lower = inhibition) in assay [2] is 94.8%. In assay [3], this compound had a GTP binding, percent of control of 180%. The GTP binding signal, raw median fluorescence (lower = inhibition) (MCF (arbitrary fluorescence units)) in assay [5] was determined as 179.
As for `Cc1cc(C)n2nc(SCCOc3ccc(F)cc3)nc2n1`, the compound was called inactive in assay [1], in assay [4] and in assay [6]. The fluorescence, percent of control (lower = inhibition) in assay [2] is 42.7%. The same compound yielded a GTP binding, percent of control in assay [3] of 78.4%. The compound also yielded a GTP binding signal, raw median fluorescence (lower = inhibition) (MCF (arbitrary fluorescence units)) in assay [5] of 166.
`CC(C)CCn1c(CN2CCN(Cc3ccccc3)CC2)nc2c1c(=O)n(C)c(=O)n2C`: the compound was classed as inactive in assay [1], in assay [4] and in assay [6]. Also, the fluorescence, percent of control (lower = inhibition) in assay [2] amounted to 89.2%. The compound further returned a GTP binding, percent of control in assay [3] of 165%. In assay [5], the GTP binding signal, raw median fluorescence (lower = inhibition) (MCF (arbitrary fluorescence units)) was found to be 178.
`COc1ccccc1CNC(=O)c1c(N)n(CCCN2CCOCC2)c2nc3ccccc3nc12`: the result in assay [1], in assay [4] and in assay [6] was inactive. In addition, the fluorescence, percent of control (lower = inhibition) in assay [2] is 44.4%. For the same compound, the GTP binding, percent of control in assay [3] came to 89.9%. This compound returned a GTP binding signal, raw median fluorescence (lower = inhibition) (MCF (arbitrary fluorescence units)) in assay [5] of 214.
`Oc1c(C=Nc2cccc3cccnc23)sc2ccccc12`: the compound was called inactive in assay [1], in assay [4] and in assay [6]. The fluorescence, percent of control (lower = inhibition) in assay [2] came out at 93.4%. In assay [3], this compound registered a GTP binding, percent of control of 177%. The GTP binding signal, raw median fluorescence (lower = inhibition) (MCF (arbitrary fluorescence units)) in assay [5] came to 199.
As for `COc1cc(/C=N\NC(=O)CNC(=O)C2COc3ccccc3O2)ccc1O` (stereo not given), the compound was classed as inactive in assay [1], in assay [4] and in assay [6]. Further, the fluorescence, percent of control (lower = inhibition) in assay [2] amounted to 51.5%. Further, the GTP binding, percent of control in assay [3] is 62.3%. Further, the GTP binding signal, raw median fluorescence (lower = inhibition) (MCF (arbitrary fluorescence units)) in assay [5] came to 191.
On to `Cc1cc(C(F)F)n2nc(C(=O)Nc3ccc(S(=O)(=O)N4CCCCCC4)cc3)nc2n1`, for which the compound was called inactive in assay [1], in assay [4] and in assay [6]. The fluorescence, percent of control (lower = inhibition) in assay [2] came out at 36.8%. The compound also registered a GTP binding, percent of control in assay [3] of 82.1%. For the same compound, in assay [5], the GTP binding signal, raw median fluorescence (lower = inhibition) (MCF (arbitrary fluorescence units)) was 257.
Consider `COc1ccc(OCCSc2nc3nc(C)cc(C)n3n2)cc1`, for which the result in assay [1], in assay [4] and in assay [6] was inactive. Moreover, the fluorescence, percent of control (lower = inhibition) in assay [2] amounted to 45.5%. In assay [3], this compound registered a GTP binding, percent of control of 87.4%. The GTP binding signal, raw median fluorescence (lower = inhibition) (MCF (arbitrary fluorescence units)) in assay [5] came out at 178.
On to `O=C(COc1ncnc2cc([N+](=O)[O-])ccc12)NCc1ccc2c(c1)OCO2`, for which the compound was classed as inactive in assay [1], in assay [4] and in assay [6]. The fluorescence, percent of control (lower = inhibition) in assay [2] is 42.7%. Moreover, the GTP binding, percent of control in assay [3] is 56.9%. In addition, in assay [5], the GTP binding signal, raw median fluorescence (lower = inhibition) (MCF (arbitrary fluorescence units)) came out at 118.
Regarding `CCN1/C(=C/C=C/c2oc3ccc4ccccc4c3[n+]2CC)Oc2ccc3ccccc3c21`, the outcome in assay [1], in assay [4] and in assay [6] was inactive. The fluorescence, percent of control (lower = inhibition) in assay [2] amounted to 59.4%. The GTP binding, percent of control in assay [3] worked out at 108%. The GTP binding signal, raw median fluorescence (lower = inhibition) (MCF (arbitrary fluorescence units)) in assay [5] was 275.
For the compound `COc1ccc(C(=O)O)c(OCc2ccccc2C)c1`, the compound was classed as inactive in assay [1], in assay [4] and in assay [6]. The fluorescence, percent of control (lower = inhibition) in assay [2] was 62.5%. Also, the GTP binding, percent of control in assay [3] was determined as 208%. In assay [5], the GTP binding signal, raw median fluorescence (lower = inhibition) (MCF (arbitrary fluorescence units)) was found to be 57.3.
Consider `Cc1ccc(OCCn2cnc3cc([N+](=O)[O-])ccc3c2=O)cc1`, for which the compound was called inactive in assay [1], in assay [4] and in assay [6]. In addition, in assay [2], the fluorescence, percent of control (lower = inhibition) was determined as 38.1%. The compound further returned a GTP binding, percent of control in assay [3] of 85.1%. Also, the GTP binding signal, raw median fluorescence (lower = inhibition) (MCF (arbitrary fluorescence units)) in assay [5] was determined as 190.
For the compound `CC(=O)OC(C(=O)NC1CCCCC1)c1ccc(Cl)cc1` (stereo not given), the compound was called inactive in assay [1], in assay [4] and in assay [6]. Also, the fluorescence, percent of control (lower = inhibition) in assay [2] came out at 34.5%. Also, the GTP binding, percent of control in assay [3] is 82.1%. In assay [5], the GTP binding signal, raw median fluorescence (lower = inhibition) (MCF (arbitrary fluorescence units)) was found to be 240.
